Rows were chosen to be rich in hits. Some 8.3% of all compounds tested hit in one or more screens of this group.
MCF10A rereplic: A quantitative high throughput screen for small molecules that induce DNA re-replication in MCF 10a normal breast cells | Potency, µM (doses to about 46.1 µM), hits mostly activators | 2.9% of 350,000 active | MCF 10A DNA re-replication, Hoechst nuclear intensity, 48 h; also: nearly all actives have a fitted effect of over 50% in size
BCR signal inh: qHTS Assay to Find Inhibitors of Chronic Active B-Cell Receptor Signaling; 0.05% of 340,000 active; ABC-DLBCL IkBa-CBG/CBR reporter, luminescence ratio, 4 h; Potency, µM (top dose mostly 46.1 µM), usual class: inhibitors; active = well fitted inhibition curve with a large enough effect in the signal ratio, with a control signal flat, not every such curve was filed as active; inconclusive = small, poorly fitted or top-dose-only effect, or effect the other way, or a change in a side signal; the % refers to the signal ratio
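TMD8 ABC-DLBCL cells carrying doxycycline-inducible green luciferase fused to IkappaBalpha plus unfused red luciferase were exposed to compounds (up to 46 uM) for 4 hrs at 37C. Activity came from the overlap-corrected green/red luminescence ratio.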
Giardia kill: Small Molecules that selectively kill Giardia lamblia: qHTS; 0.15% of 340,000 active; Giardia lamblia trophozoite viability; activity change, % at 7.66 µM, hits read low; AID 540267, 2011; in the data active = activity change below about -80%; inconclusive = between about -30% and that limit;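 also: parasites exposed to compound for two days anaerobically before the ATP read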
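Luminescent ATP signal served as the viability read-out, measured 15-30 min after adding ATP detection reagent to trophozoites that had been incubated with compounds for 48 hrs at 37 deg C anaerobically at 100 cells/well.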
RORg inh: qHTS for inhibitors of ROR gamma transcriptional activity. Potency, µM (titrated, usually from 53.6 µM), actives largely listed as inhibitors. AID 2551, 2010. Nuclear receptor ROR-gamma (Mus musculus), P51450. Drosophila S2 Gal4-RORgamma UAS-luciferase reporter, 20 h. 5.4% of 310,000 active; also: nearly all actives have a fitted effect of over 60% in size
Target sequence (P51450 whole entry, looked up, the tested form may be a part): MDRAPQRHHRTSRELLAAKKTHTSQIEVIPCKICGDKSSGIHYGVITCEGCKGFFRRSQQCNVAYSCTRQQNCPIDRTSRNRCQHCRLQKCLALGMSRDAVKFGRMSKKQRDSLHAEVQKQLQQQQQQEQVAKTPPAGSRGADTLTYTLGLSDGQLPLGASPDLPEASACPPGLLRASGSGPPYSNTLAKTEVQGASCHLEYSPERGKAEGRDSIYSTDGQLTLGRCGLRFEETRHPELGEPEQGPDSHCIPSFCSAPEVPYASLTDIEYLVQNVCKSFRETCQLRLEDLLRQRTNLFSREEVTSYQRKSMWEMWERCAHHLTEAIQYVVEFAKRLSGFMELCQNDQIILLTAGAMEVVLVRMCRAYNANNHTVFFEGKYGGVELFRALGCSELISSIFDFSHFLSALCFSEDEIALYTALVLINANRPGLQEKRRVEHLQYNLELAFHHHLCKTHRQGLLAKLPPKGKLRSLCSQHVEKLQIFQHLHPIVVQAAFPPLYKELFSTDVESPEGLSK
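Read-out: Photinus luciferase luminescence; inhibitors lower reporter signal. Insect Schneider cells with Gal4-ROR gamma fusion under metallothionein promoter, UAS reporter; 700 uM final copper sulfate induction, 20 hr, ambient temperature.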
SW480 rereplic: A quantitative high throughput screen for small molecules that induce DNA re-replication in SW480 colon adenocarcinoma cells. Potency, µM (series often up to 46.1 µM), most hits filed as activators. SW480 DNA re-replication, Hoechst DNA content imaging, 48 h. 1.8% of 340,000 active; also: nearly all actives have a fitted effect of over 55% in size
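Treated cells incubate 48 hr (37 C, 5% CO2), are stained 40 min with Hoechst, and nuclear fluorescence is enumerated; a rise in nuclei with high DNA signal marks re-replication.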
VP16 counter: VP16 counterscreen qHTS for inhibitors of ROR gamma transcriptional activity | 3.5% of 310,000 active | Potency, µM (series often up to 53.6 µM), usual class: inhibitors | AID 2546, 2010 | Drosophila S2 Gal4-VP16 UAS-luciferase, luminescence, 20 h;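 also: Gal4-VP16 expression switched on by copper sulfate through the metallothionein promoter; nearly all actives have a fitted effect of over 50% in size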
Each line names hits and unclear results; the compound was inactive in the other large screens; ! = not confirmed by another sample. Unless noted, calls follow the shape of the dose curve; as a rule, active = well fitted curve in the direction sought with a large enough effect; inconclusive = small, poorly fitted or top-dose-only effect, or another doubt; inactive = no such curve, though single readings can be large; an effect the other way counts as inactive or inconclusive.

COc1ccccc1-c1cnnc(N/N=C/c2ccc(-c3cccc(Br)c3)o2)n1	RORg inh 1µM, VP16 counter 2µM
O=C(Cc1ccccc1)Nn1c(-c2ccccc2)nc2ccccc2c1=O	none
Clc1cc(Cl)c(OCC#CI)cc1Cl	MCF10A rereplic 21.1µM, RORg inh 7.08µM, SW480 rereplic inconclusive, VP16 counter 5.62µM (no result: BCR signal inh, Giardia kill)
C/C(=N\NC(=S)NCc1ccccc1)c1ccc2ccccc2c1	MCF10A rereplic 16µM, RORg inh 2.5µM, SW480 rereplic inconclusive, VP16 counter 4.5µM
Cn1nccc1NC(=O)Nc1cccc(Cl)c1	none
Cc1c2oc3c(C)ccc(C(=O)N[C@@H]4C(=O)N[C@H](C(C)C)C(=O)N5CCC[C@H]5C(=O)N(C)CC(=O)N(C)[C@@H](C(C)C)C(=O)O[C@@H]4C)c3nc-2c(C(=O)N[C@@H]2C(=O)N[C@H](C(C)C)C(=O)N3CCC[C@H]3C(=O)N(C)CC(=O)N(C)[C@@H](C(C)C)C(=O)O[C@@H]2C)c(N)c1=O	RORg inh 0.022µM, VP16 counter 20µM! (no result: BCR signal inh, Giardia kill)
CN(Cc1ccccc1)C(=O)C1CCCN(Cc2ccc(Cl)cc2)C1 (centres undefined)	MCF10A rereplic inconclusive
Cc1ccc(S(=O)(=O)c2cc3c(=O)n4cccc(C)c4nc3n(CC3CCCO3)c2=N)cc1 (centres undefined)	none (no result: MCF10A rereplic, Giardia kill, SW480 rereplic)
Cc1cc(NC(=O)c2ccc(Cl)cc2)n(CCOC(=O)c2ccc(Cl)cc2)n1	RORg inh inconclusive, VP16 counter 15.8µM
CCCCc1ccc(NC(=S)N2CCN(c3ccccn3)CC2)cc1	RORg inh 16µM, VP16 counter inconclusive
S=c1[nH]nc(COc2ccc(Cl)cc2)n1C1CCCCC1	RORg inh 1.1µM, VP16 counter 0.79µM
CC(=O)Nc1cccc(NC(=O)Nc2cccc3ccccc23)c1	BCR signal inh inconclusive
Cc1cc(C(=O)COC(=O)c2ccc([N+](=O)[O-])o2)c(C)n1CC1CCCO1 (centres undefined)	Giardia kill inconclusive, RORg inh 20µM
Cc1cc(N/N=C/c2c[nH]c3ccccc23)c2ccccc2n1	none
C/C(=N/NC(=O)c1ccc(C)nc1)c1ccc2c(c1)CCCC2	MCF10A rereplic inconclusive, BCR signal inh inconclusive, RORg inh inconclusive, SW480 rereplic inconclusive
Nc1ccc2nc(-c3ccccn3)[nH]c2c1	BCR signal inh inconclusive, RORg inh 20µM, VP16 counter inconclusive
CCc1ccc(-c2cc(C(=O)N/N=C/c3ccccn3)[nH]n2)cc1	MCF10A rereplic inconclusive, BCR signal inh inconclusive, RORg inh 12.6µM, VP16 counter inconclusive
CCNC(=S)N/N=C/c1ccc(C#N)cc1	RORg inh 7.1µM, VP16 counter 18µM
CC(=O)N1CCC(=NNC(=O)c2cc3ccccc3cc2O)CC1	MCF10A rereplic inconclusive, RORg inh 10µM
COCCCN=Cc1c(C)[nH]n(-c2ccc(Br)c(C)c2)c1=O	MCF10A rereplic inconclusive, RORg inh 7.1µM, VP16 counter 6.3µM
COCc1cc(C)nc(Sc2nc3c(c(=O)n(C)c(=O)n3C)n2C)c1C#N	BCR signal inh inconclusive
COc1ccc2nc(NC(=O)c3cccs3)sc2c1	BCR signal inh inconclusive, RORg inh 10µM, VP16 counter inconclusive

Screens as filed in PubChem BioAssay.
